# VHR inh abs: VHR1 phosphatase inhibitors, primary screen, biochemical, absorbance, uHTS. Dual specificity protein phosphatase 3 (Homo sapiens), P51452. recombinant VHR phosphatase, pNPP absorbance. inhibition, % at 13.3 µM. 290,000 tested, 0.52% active. AID 1654, 2009; in the data active = inhibition above about 50%
# Target sequence (P51452 whole entry, looked up): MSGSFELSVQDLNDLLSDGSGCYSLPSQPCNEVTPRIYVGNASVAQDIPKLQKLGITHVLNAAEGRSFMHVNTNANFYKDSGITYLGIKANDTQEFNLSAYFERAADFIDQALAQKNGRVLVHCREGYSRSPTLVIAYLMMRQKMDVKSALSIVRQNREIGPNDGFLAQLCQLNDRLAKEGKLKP
# GDH-TPI inh: GDH-TPI coupling enzyme inhibitors, primary screen, artefact control for M. tuberculosis FBA inhibitor project, biochemical, absorbance, full deck. GDH-TPI coupled enzyme counterscreen, NADH absorbance. inhibition, % at 4.8 µM. 360,000 tested, 1.2% active. AID 588335, 2011; in the data active = inhibition above about 30%;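 also: 0% = DMSO wells and 100% = wells lacking the enzyme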
# Mtb betalactam: beta-lactam sensitization of Mtb H37Rv, H37Rv. M. tuberculosis H37Rv growth with meropenem, percent inhibition. inhibition, % at 25 µM. 330,000 tested, 0.27% active. AID 434955, 2010; call rule not given here;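 also: growth measured after seven days incubation then overnight dye step; 0% = bacteria only wells and 100% = bacteria with antibiotic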
# FBA Mtb inh: Mtb FBA enzyme inhibitors, primary screen, biochemical, fluorescence, strain H37Rv | AID 588726, 2011 | purified M. tuberculosis FBA, fluorescence read-out | 360,000 tested, 2.3% active | Fructose-bisphosphate aldolase (Mycobacterium tuberculosis (strain ATCC 25618 / H37Rv)), … | inhibition, % at 1 µM; in the data active = inhibition above about 27%;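 also: 0% = vehicle and 100% = reference inhibitor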
# Target sequence (P9WQA3 whole entry, looked up): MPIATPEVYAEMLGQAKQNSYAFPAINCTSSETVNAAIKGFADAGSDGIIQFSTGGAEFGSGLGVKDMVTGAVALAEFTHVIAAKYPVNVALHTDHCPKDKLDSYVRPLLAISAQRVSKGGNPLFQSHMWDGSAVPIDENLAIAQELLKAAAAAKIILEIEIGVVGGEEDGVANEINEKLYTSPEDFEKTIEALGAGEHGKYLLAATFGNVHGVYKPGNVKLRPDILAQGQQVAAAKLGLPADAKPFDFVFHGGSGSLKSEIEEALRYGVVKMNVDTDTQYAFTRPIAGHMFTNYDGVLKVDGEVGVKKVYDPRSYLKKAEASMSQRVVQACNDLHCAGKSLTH
# Mtb hypoxia inh: PubChem AID 1159583. 300,000 tested, 0.1% active. M. tuberculosis hypoxia-regulated fluorescent reporter, fluorescence. fluorescence inhibition, % (no concentration beside the values); in the data active = fluorescence inhibition mostly above about 23%, no sharp cut-off; inactive = mostly below about 17%
# The depositor's hits bear a star; ? = inconclusive; · = no result given; + = active, no number. Rows were chosen to be rich in hits. Some 3.6% of all compounds tested hit in one or more screens of this group.
SMILES,VHR inh abs,GDH-TPI inh,Mtb betalactam,FBA Mtb inh,Mtb hypoxia inh
CCOC(=O)N1CCN(C(=O)c2cc3c(s2)-c2ccccc2OC3)CC1,19,23,4,147*,3
COCCCn1c(=N)c(C(=O)NCc2ccc3c(c2)OCO3)cc2c(=O)n3ccccc3nc21,21,1,-4,7,3
Cc1ccc(C(=O)N2CCN(c3cccc(Cl)c3)CC2)cc1C,12,31*,-1,3,13
FC(F)(F)c1ccc(CN2CCCCCC2)cc1,52*,2,7,3,9
COC(=O)C1=CN(CCCN2CCCC2=O)C=C(C(=O)OC)C1c1cccs1,4,7,-3,21,8
CC(=O)c1ccccc1N(C(=O)c1ccco1)C(C(=O)NC1CCCC1)c1ccc(C)cc1 (configuration not stated),51*,9,-1,-4,2
Cc1nn(-c2ccccc2)c(C)c1-c1cc(C(=O)N/N=C/c2ccc(O)cc2)[nH]n1,20,44*,3,5,·
CC(/C=C/c1ccco1)=N\NC(=O)c1cccc(Cl)c1,0,32*,100,1,·
N#C/C(=C/Nc1ccccc1)c1ccsc1,11,34*,4,-2,3
COc1ccc(C(C#N)N2CCCCC2)cc1OC (configuration not stated),23,3,-7,0,10
O=C(O)c1ccc(N=Cc2c(O)ccc3ccccc23)cc1,-8,-3,7,-4,5
Cc1ccc(CNC(=O)C2(C(F)(F)F)CC(=CCc3ccccc3)CCCO2)o1 (configuration not stated),·,·,·,·,3
O=[N+]([O-])c1ccc(Oc2ccc(C=NO)cc2)nc1,·,·,·,·,10
CC(C)C(=O)N1N=C(c2ccc(NS(C)(=O)=O)cc2)CC1c1cccs1 (configuration not stated),1,29,3,+,4
CN(C)c1ccc(C=NNc2ccccn2)c(Cl)c1,·,12,·,11,·
COc1ccc(CN2CCN(Cc3ccc(C(F)(F)F)cc3)CC2)cc1,-8,-2,-1,2,6
CN(CC(=O)Nc1ccc(F)cc1)C(=O)COC(=O)Cc1cccs1,·,2,-9,5,-8
Cc1cc(NC(=O)c2sc3ccccc3c2O)no1,1,9,11,+,6
COc1ccc(Cl)cc1C(=O)NN=C1CCCC1,·,16,-6,-1,-13
C=CCn1cnc2c(c1=O)c1nc3ccccc3nc1n2/N=C/c1cccc(OC)c1OC,101*,-1,6,-2,·
COc1ccc(-c2cc(C(=O)NCCCN3CCCC3=O)c3ccccc3n2)cc1,·,16,-4,69*,-5
CC1=CN2C(=NC(=O)CC2(C)C(=O)N(CC(=O)NC2CCCC2)c2cc(C)cc(C)c2)C=C1 (configuration not stated),39,3,-2,144*,11
COc1ccc(OC)c(/C=C(\NC(=O)c2ccccc2)C(=O)N/N=C/c2ccc(C)s2)c1,32,49*,4,-3,·
Cc1cc(C=NNC(=O)c2cccc(F)c2)c(C)n1-c1ccccc1,·,·,·,·,-5
O=C(C1=CC(c2ccc(C(F)(F)F)cc2)CC(OCc2ccc(CO)cc2)O1)N1CCN(Cc2ccccc2)CC1 (configuration not stated),·,·,·,·,-4
SMILES,VHR inh abs,GDH-TPI inh,Mtb betalactam,FBA Mtb inh,Mtb hypoxia inh
Cc1ccc2c(c1)C1C(CO2)C(c2ccccc2)[C@]2(C)C(=O)N(Cc3ccco3)CC(=O)N12 (some centres not stated),·,·,·,·,5
COCCn1c(=NC(=O)CCS(=O)(=O)c2ccccc2)sc2cc(C)ccc21,-14,2,-10,0,3
O=C(Cn1cnc2ccccc2c1=O)NN=Cc1ccc(Br)cc1,·,·,·,·,-3
CCc1ccc(C=C2SC(=S)N(CC(=O)Nc3nc4ccccc4s3)C2=O)cc1,·,·,·,·,6
Cc1cc(=O)oc2cc(OC(=O)c3cncc(Br)c3)ccc12,10,-3,56,+,6
O=C(Cc1ccc(Br)cc1)c1ccc(O)cc1O,14,41*,7,-4,11
Cc1cc(C(=O)NNC(=O)COc2ccccc2Cl)n[nH]1,51*,5,-2,0,-3
O=C(COC(=O)COc1ccccc1)Nc1cccc([N+](=O)[O-])c1,2,3,-1,0,10
C(=N\n1cnnc1)/c1ccc(N2CCOCC2)s1,3,11,0,8,·
CC(C)=CC(=O)Nc1nnc(-c2cccnc2)s1,53*,13,-3,4,·
CC1(C)OC(=O)C(=CNc2ccccc2)C(=O)O1,32,17,-1,-4,-1
COc1ccc(C=C2CCC3C(=O)CCCC3(C)C2=O)cc1 (configuration not stated),·,25,·,0,·
CCOC(=O)CC1(C)c2nc(NC(C)=O)sc2Cc2sc(NC(C)=O)nc21,·,·,·,161*,·
Cc1onc(-c2ccccc2Cl)c1C(=O)Nc1nnc(-c2cccc([N+](=O)[O-])c2)s1,-2,35*,-5,3,9
CC(=NNC(=O)c1nnn(-c2nonc2N)c1COc1ccccc1)c1ccccc1,·,·,·,·,16
CCC1=C(OC(=O)N(CC)CC)N2C(=O)OC(=NCc3ccccc3)[C@]2(C)C2C1=CCC1C(=O)N(c3ccccc3)C(=O)C12 (some centres not stated),·,·,·,·,1
COC(=O)Cc1c(C)c2ccc(OCC(=O)N3CCCC3)c(C)c2oc1=O,29,22,-11,151*,7
CS(=O)(=O)Nc1ccc(-c2cn3cccnc3n2)cc1,23,16,-4,115*,11
COc1ccc(-c2nc3nc(SC)nn3cc2C)cc1F,5,1,-3,16,2
CCCc1c(C(=O)N/N=C/c2ccc(C)o2)nnn1-c1nonc1N,·,42*,·,3,·
COC(=O)C1=C(c2ccc(-c3ccccc3)c(F)c2)CC2CCC1N2C(=O)NC1CC1 (configuration not stated),·,·,·,·,-13
COC(=O)[C@@]1(Cc2ccccc2)C=CC(C)N1C(C)=O (some centres not stated),·,·,·,·,11
CC(C)c1cc(C(C)C)n2nc(N)nc2n1,-14,6,-1,18,-3
CCN1CC2C3C(=O)N(Cc4ccccc4)C(=O)C3[C@](CC)(C1=O)N2C(=O)c1ccc(F)cc1 (some centres not stated),·,·,·,·,20
CCCCn1nc(C(=O)Oc2ccc3c(C)cc(=O)oc3c2)c2ccccc2c1=O,18,4,84,+,6
CC1CN(C(C)CO)C(=O)c2cccc(NC(=O)Nc3ccc(C(F)(F)F)cc3)c2OC1CN(C)S(=O)(=O)c1ccc(Cl)cc1 (configuration not stated),·,·,·,·,4

# High-throughput results as filed in PubChem.
